High-throughput results as filed in PubChem.
Abeta rescue – compounds reversing amyloid beta toxicity in yeast. 410,000 tested, 0.063% active. Potency, µM (highest dose often 46.1 µM), most hits filed as activators. yeast expressing A-beta42, growth rescue, OD600, 48 h; response scale: 0% DMSO, 100% iron-clioquinol control; further: nearly all actives have a fitted effect of over 55% in size
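Yeast A-beta toxicity model in growth medium with pinned compounds, 48 h at 30 C; growth read as absorbance at 600 nm. Normalized to FeCl3/clioquinol equimolar mix (positive) and DMSO (negative).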
aSyn yeast inh – inhibitors of alpha-synuclein toxicity in yeast | 370,000 tested, 0.14% active | Potency, µM (titrated, usually from 46.1 µM), for the others: top-dose growth rescue (activation), actives largely listed as activators | Yeast expressing alpha-synuclein, growth rescue, BacTiter-Glo, 24 h | AID 652106; further: % of control where 0% means no effect; nearly all actives have a fitted effect of over 65% in size
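Readout is rescue of growth in alpha-synuclein-expressing yeast, so inhibitors of toxicity appear as activators. Growth after 24 hr at 30 deg C in galactose medium is quantified by luminescence.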
TDP-43 yeast inh – inhibitors of TDP-43 toxicity in yeast. TDP-43 expressing yeast growth rescue, BacTiter-Glo, 24 h. Potency, µM (highest dose often 46.1 µM), for inactives: top-dose growth rescue (activation), actives largely listed as activators. 410,000 tested, 1.8% active. AID 652104; further: % of control where 0% means no effect; nearly all actives have a fitted effect of over 50% in size
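Yeast cells expressing TDP-43 under galactose induction are exposed to compounds for 24 hr at 30 deg C. BacTiter-Glo luminescence measures growth, so protective compounds score as activators.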
FUS yeast rescue – FUS proteinopathy suppression in yeast; 390,000 tested, 0.24% active; AID 1347120; Potency, µM (doses to about 76.6 µM), usual class: activators; S. cerevisiae FUS-expressing, growth rescue, OD600, 24 h;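 further: plate controls were DMSO vehicle for no effect and reference control for full effect; nearly all actives have a fitted effect of over 55% in size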
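Quantitative HTS measuring growth restoration of FUS-toxic yeast. Galactose-induced cells (OD 0.005) were exposed 24hr at 30C to compounds at several concentrations, then absorbance at 600 nm was recorded.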
The depositor's hits bear a star; i = inactive; u = inconclusive; x = not tested or not shown; ! = not confirmed by another sample; [ ] = dose if it differs, or a comment. The list is not random: actives were taken first. Their share in the collection is about 2.1%. The call rests on the fitted dose curve; in most records, active means well fitted curve in the direction sought with a large enough effect; inconclusive means small, poorly fitted or top-dose-only effect, or another doubt; inactive means no such curve, though single readings can be large; an effect the other way counts as inactive or inconclusive. Potency means the concentration at half of the fitted maximal effect.

SMILES	Abeta rescue	aSyn yeast inh	TDP-43 yeast inh	FUS yeast rescue
CCCSc1ccc2nc(-c3ccccc3)cn2c1	i	-18%	-14%	x
CCCCn1nnnc1C(c1ccccc1)N1CCN(c2ccc(C)cc2)CC1 (stereo unspecified)	i	15%	35µM*	i
COC(=O)c1ccc(COc2ccc(C(=O)c3ccccc3)cc2)o1	i	-5%	11µM*	i
O=C(CSc1ccccc1)Nc1ccc(N2CCN(c3ccccc3)CC2)c(F)c1	i	0%	11%	i
Cc1ccc(C)c(-c2nnc(NC(=O)COc3ccccc3)o2)c1	i	11µM*	14µM*	i
C#CCOc1ccc2c(C)cc(=O)oc2c1	i	0%	20µM*	i
COc1cc(C(=O)NNC(=O)c2nn(C)c(=O)c3ccccc23)cc(OC)c1OC	i	-6%	3.2µM*	i
Cc1ccc(C(=O)O/N=C(\N)c2ccc(Br)cc2)cc1C	i	-12%	u	i
CC(C)Cc1ccc(C(C)C(=O)Nc2ccc(O)cc2)cc1 (stereo unspecified)	i	-15%	11µM*	i
COc1cccc(CNC(=O)c2cc(C3CC3)nc3c2cnn3C(C)C)c1	i	1%[1.84 µM]	18µM*	u
CCOC(=O)CSc1c(-c2cccs2)[nH]c2ccccc12	u	4%	16µM*	i
COc1cccc(-c2nnc3sc(C4CCCCC4)nn23)c1	i	-4%	u	i
N#C/C(=C\Nc1ccccc1O)c1nc2ccccc2o1	i	-40%	7.1µM*	i
CCN1CCN(c2c(S(=O)(=O)c3ccc(C)c(C)c3)cnc3cc(OC)c(OC)cc23)CC1	i	x	1%	i
Cc1c(C(=O)NCc2cccc([N+](=O)[O-])c2)sc(=O)n1Cc1ccc(F)cc1	i	10%	0%	i
Oc1ccc(C[C@H]2CNC(=S)N2CC2CCCN2C[C@H](Cc2ccc(O)cc2)N2C[C@H](Cc3ccc(O)cc3)N(CC3CCCCC3)C2=S)cc1 (stereo partly specified)	i	-41%	11µM*	u
CCN(CC)C(=O)[C@H]1C[C@H](CC(=O)NCC23CC4CC(CC(C4)C2)C3)C(=O)N2CCc3c([nH]c4ccc(Cl)cc34)[C@]12C	i	u	20µM*	i
Cc1cc(OC(C)C(=O)N2CCC(c3nc4ccccc4o3)CC2)ccc1Cl (stereo unspecified)	i	x	25µM*	u
CCc1c(C)nc2nncn2c1Nc1ccc(C(C)C)cc1	i	x	13µM*	i
O=C(c1ccco1)N1CCN(c2ncnc3sc4c(c23)CCC4)CC1	i	12%	u	i
COc1ccc(-c2csc(N3CCN(C(=O)c4ccco4)CC3)n2)cc1	i	-15%	20µM*	i
CSc1ccc(/C=C2\C=Cc3cc([N+](=O)[O-])ccc32)cc1	x	-7%	x	x
O=C(Nc1ccc(OC(F)F)cc1)c1nc(SCc2ccccc2F)ncc1Cl	x	2%	x	x
Cc1ccc(CCNC(=O)c2c(C)nn(-c3ccc(F)cc3)c2-n2cccc2)cc1	i	8%	22µM*	i
COc1cc(/C=C/c2nc(C#N)c(NC3CCCCC3)o2)cc(OC)c1OC	i	x	12%	i
SMILES	Abeta rescue	aSyn yeast inh	TDP-43 yeast inh	FUS yeast rescue
CCOC(=O)c1cccc(NC(=O)N2CC(CC)Sc3ccccc32)c1 (stereo unspecified)	i	x	-8%	i
COC(=O)[C@]12C[C@H](CC(=O)NCc3cccs3)C(=O)N(Cc3ccco3)C1=C[C@H](C1CCCC1)O[C@@H]2C	x	x	x	i
O=c1oc2cc(Br)ccc2n1CSC1=NCCS1	i	-8%	13µM*	i
O=C(CCCN1C(=O)c2ccccc2C1=O)NCCc1ccc(OC(F)F)cc1	u	-9%	13µM*	i
CCC(c1nnnn1-c1ccc2c(c1)OCCO2)N1CCN(c2ncccc2C(F)(F)F)CC1 (stereo unspecified)	i	u	13µM*	u
CC1CCN(C(=S)SCc2nc(N)nc(Nc3ccccc3)n2)CC1	22µM*	11%	u	u
O=C(Nc1nccs1)c1ccc(COc2c(F)c(F)cc(F)c2F)o1	i	-10%	25%	i
COc1cccc(CNC2CCC23CCC(C)CC3)c1 (stereo unspecified)	x	x	x	i
CC(=O)Nc1nc(-c2cccs2)cs1	i	0%	16%	i
N/C(=N\OC(=O)c1ccc([N+](=O)[O-])cc1)c1ccc(Br)cc1	i	-8%	15%	i
Nc1c(N=Nc2ccc([N+](=O)[O-])cc2)c(S(=O)(=O)O)cc2cc(S(=O)(=O)O)c(/C=C/c3ccccc3)c(O)c12	x	-66%	x	x
CC1CCC(Nc2ncnc3onc(-c4ccc(Cl)cc4)c23)CC1 (stereo unspecified)	i	-1%	20µM*	i
CCOc1ccccc1NC(=O)c1ccc2ccccc2c1	i	-3%	6.3µM*	i
Oc1ccc2[nH]cc(CCc3ccccc3)c2c1-c1ccccc1	x	x	x	i
Cc1ccc(Cc2c(C3CCCCC3)nc3cc(C)c(Br)c(C)n23)cc1	i	-1%	7%	i
CCOC(=O)c1scc(-c2ccccc2)c1S(=O)(=O)Nc1ccc(N(C)C)cc1	i	x	-2%	i
N/C(Cc1cccc2ccccc12)=N\OC(=O)c1ccccc1F	i	-26%	22µM*	x
CCCCCn1cc2c(c1-c1ccccc1Br)c(=O)n(C)c(=O)n2C	i	x	18µM*	i
C=CC[C@@H]1NN2C(=O)[C@@H](CCCC)[C@@H]3c4cc5ccccc5cc4C=NN3[C@@H]2c2cc3ccccc3cc21	x	x	x	i
COc1ccc(OC)c(NC(=O)CCc2c(C)nc3c(-c4ccccc4)c(C)nn3c2C)c1	i	x	20µM*	u
O=C(COc1ccccc1)N(Cc1cccnc1)c1nc2c(F)cccc2s1	i	x	18µM*	i
Cc1cc(C)nc(NS(=O)(=O)c2ccc(NC(=O)COc3ccc(C(C)(C)C)cc3)cc2)n1	i	x	0%	28µM*
O=C1NC[C@H](c2ccccc2)OC(=O)[C@@H](Cc2ccc(F)cc2)CC/C=C/C[C@H]1CC(=O)N(CCO)Cc1ccccc1	i	3%	19%	u
O=C1Nc2ccccc2C1Cc1ccc(Br)cc1 (stereo unspecified)	u	x	16µM*	i
O=C(/C=C/c1cn(-c2ccccc2)nc1-c1cccnc1)c1ccco1	i	5%	13µM*	i
SMILES	Abeta rescue	aSyn yeast inh	TDP-43 yeast inh	FUS yeast rescue
COc1ccc(OC)c(C(c2nnnn2C2CCCC2)N2CCN(c3ccccc3F)CC2)c1 (stereo unspecified)	i	8%	32µM*	i
Cc1nc([N+](=O)[O-])cn1CC(=O)c1ccc2c(c1)OCCCO2	x	-8%	x	x
Cc1cc(/C=C/c2ccnc3ccccc23)ccc1N	x	7%	x	x
COc1cc2c(cc1OC)CN(c1nc(-c3cccnc3)nc3ccccc13)CC2	i	3%	14µM*	i
Cc1cccc(C(=O)OC(C)C(=O)N2CCc3ccccc3C2)c1C (stereo unspecified)	i	6%	18µM*	x
O=C(Cn1nc(-c2ccco2)ccc1=O)Nc1cc(Cl)ccc1Cl	i	13%	13µM*	i
O=C(Cn1cc(S(=O)(=O)Cc2ccccc2Cl)c2ccccc21)Nc1ccc(F)cc1F	i	x	10%	i
